The results in this text go back to PubChem BioAssay AID1851 (National Center for Advancing Translational Sciences (NCATS), 2009).

Among all 16,000 compounds or so, about 5,100 (32%) were called active. Not shown: some 25% with an inconclusive outcome. Calls come from the whole dose curve; as a rule, active = well fitted curve in the direction sought with a large enough effect; inconclusive = small, poorly fitted or top-dose-only effect, or effect the other way; inactive = no such curve, though single readings can be large or run the other way. The list shows a part of the results.
% is set by controls: 0 for no effect and ±100 for the full control effect.

Chain of Cytochrome P450 3A4 (Homo sapiens) (P08684 whole entry, looked up): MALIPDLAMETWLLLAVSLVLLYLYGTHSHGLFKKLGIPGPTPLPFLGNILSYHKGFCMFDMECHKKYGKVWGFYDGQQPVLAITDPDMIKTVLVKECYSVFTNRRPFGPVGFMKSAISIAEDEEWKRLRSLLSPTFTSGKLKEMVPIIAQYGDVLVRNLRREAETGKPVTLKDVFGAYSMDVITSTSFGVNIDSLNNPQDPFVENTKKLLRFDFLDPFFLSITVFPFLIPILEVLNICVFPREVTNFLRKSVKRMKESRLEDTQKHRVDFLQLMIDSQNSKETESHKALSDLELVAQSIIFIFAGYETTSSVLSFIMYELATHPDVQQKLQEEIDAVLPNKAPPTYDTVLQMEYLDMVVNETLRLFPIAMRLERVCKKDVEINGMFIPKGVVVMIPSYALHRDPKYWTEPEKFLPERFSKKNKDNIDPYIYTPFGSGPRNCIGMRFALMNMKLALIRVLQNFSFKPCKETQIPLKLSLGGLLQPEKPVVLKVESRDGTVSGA

This test has as its target Cytochrome P450 3A4 (Homo sapiens) (UniProt P08684). The test is described as follows: Cytochrome panel assay with activity outcomes. Conditions: recombinant CYP, pro-luciferin dealkylation, luminescence, p450-cyp3a4; series mostly up to 57.1 µM.
In general, AC50 refers to the midpoint of the concentration-response curve, whichever way the signal moves. With `CCOc1nc(N=C(N)N)nc2c(C)cccc12`, the AC50 entry is “inactive”.
Consider `O=C(Nc1cccc(C(F)(F)F)c1)C1CCCN1S(=O)(=O)c1cccc2cccnc12` (configuration not stated), for which the AC50 is 11.2 µM (active).
The same measure, in the same setting: next, `Cc1cc2nc(C3CCCN(C(=O)NCc4ccccc4)C3)[nH]c2cc1C` (configuration not stated): 10 µM (active); `Cc1nc2c(O)cccc2c(=O)[nH]1`: “inactive”.
As to `CC/C=C\CC[C@H](O)C1=CCCCC1=O`, the activity, negative = inhibition is -12.1% [at 11.4 µM] (inactive).
Regarding `Cc1oc(=O)c(NC(=O)c2ccccc2)cc1C(=O)c1ccccc1`, the AC50 was 7.94 µM (active).
On the same count and under the same terms, as for `FC(F)(F)c1ccccc1-c1nc(NCCN2CCOCC2)c2ccccc2n1`, the figure is 7.94 µM (active).
`Cc1cc(C)nc(SCCc2cccc[n+]2C)n1`: the activity, negative = inhibition was -11% [at 11.4 µM] (inactive).
Regarding `Cc1ccccc1NS(=O)(=O)c1ccc2[nH]cc(C(=O)NCCCN3CCOCC3)c(=O)c2c1`, the AC50 was 2 µM (active).
On to `O=C(NCCN1CCCCC1)c1ccc(I)cc1`, for which the AC50 entry was “inactive”.
Consider `NCCCCC(=O)O`, for which the AC50 result was “inactive”.
As to `CCC(C)n1c(NC(=O)c2ccccc2)c(C#N)c2nc3ccccc3nc21` (configuration not stated), the AC50 result is “inactive”.
Consider `c1ccc(Nc2nc(-c3ccc4c(c3)OCO4)nc3ccccc23)cc1`, for which the AC50 is 5.01 µM (active).
The same measure, in the same setting: as for `CN(C)C(=O)c1ccc(-c2cc(Nc3ccccc3)ncn2)cc1`, the entry is “inactive”; as for `COc1ccc(CCn2c(C)cc(C(=O)CSc3nc(N)cc(=O)[nH]3)c2C)cc1`, 2.51 µM (active).
Take `COc1ccc(CCNC(=O)COc2ccc(S(=O)(=O)NC3CCCCC3)cc2Cl)cc1`: the AC50 is 7.08 µM (active).
As for `Cc1cc(C)nc(NC(=O)/C=C/c2ccc(Cl)cc2Cl)c1`, the activity, negative = inhibition was 4.58% [at 2.29 µM] (inactive).
As for `CCc1ccccc1NC(=O)C(C)n1nc([N+](=O)[O-])c(Br)c1C` (configuration not stated), the AC50 was 25.1 µM (active).
In the case of `Clc1ccccc1-c1nc(NCc2cccs2)c2ccccc2n1`, the AC50 is 6.31 µM (active).
Take `O=C(O)C1CCCCC1C(=O)Nc1ccccc1Cl` (configuration not stated): the AC50 result was “inactive”.
Still for that read-out and setting: next, `O=S(=O)(c1ccccc1)N1CCC2(CCN(Cc3ccncc3)CC2)CC1`: 3.98 µM (active); `COc1ccc2c(c1)CCC1[C@@H]2CCC2(C)[C@@H](NCCCCCCN3C(=O)C=CC3=O)CC[C@@H]12` (some centres not stated): “inactive”.
In the case of `O=c1c(-c2cccs2)nc2cncnc2n1Cc1ccc(F)cc1`, the AC50 was 12.6 µM (active).
Take `O=C1C2=CC[C@H]3C(=O)N(c4cccc(Oc5ccccc5)c4)C(=O)[C@@H]3[C@@H]2[C@H](O)[C@@H]2O[C@H]12`: the activity, negative = inhibition is -4.92% [at 11.4 µM] (inactive).
In the case of `COc1ccc(C(=O)Nn2cnc3ccccc3c2=O)c(OC)c1`, the AC50 was 25.1 µM (active).
On to `Clc1ccccc1-c1nc(Nc2ccncc2)c2ccccc2n1`, for which the AC50 was 3.98 µM (active).
`Cc1ccc(C)c(N/C(N)=N/c2nc(C)cc(C)n2)c1`: the AC50 result is “inactive”.
The same measure, in the same setting: next, `Cc1ccc(C(=O)/C=C2\NCC(C)NC2=O)cc1` (configuration not stated): “inactive”.
In the case of `CCOc1ccc(OCCOc2ncnc3ccccc23)cc1`, the activity, negative = inhibition is -3.65% [at 2.29 µM] (inactive).
As to `CCOC(=O)c1c(NC(=O)Cn2cc([N+](=O)[O-])cn2)sc2c1CCC2`, the AC50 was 10 µM (active).
As for `CC1=C(C(=O)Nc2ccccc2)C(c2ccco2)NC(=S)N1` (configuration not stated), the activity, negative = inhibition was 0.933% [at 2.29 µM] (inactive).
On to `Cc1cccc(NC(NC(=O)c2cccnc2)C(Cl)(Cl)Cl)c1` (configuration not stated), for which the AC50 is 10 µM (active).
With `COc1ccc(S(N)(=O)=O)cc1C(=O)NCCCN1CCN(c2ccc(C)cc2)CC1`, the activity, negative = inhibition was 1.35% [at 2.29 µM] (inactive).
Consider `Nc1ccc(N(S(=O)(=O)c2ccccc2)S(=O)(=O)c2ccccc2)c(Cl)c1`, for which the AC50 was 0.0316 µM (active).
Regarding `Cn1c(=O)c2cc(S(=O)(=O)NCCC(=O)N3CC=C(c4ccccc4)CC3)ccc2n(C)c1=O`, the concentration at half-maximal activity (AC50) is 10 µM (active).
Consider `Cc1ccccc1-c1cncnc1NCc1cccs1`, for which the AC50 is 0.501 µM (active).
Turning to `CN1[C@@H]2CC[C@H]1CC(OC(c1ccccc1)c1ccccc1)C2` (some centres not stated), the AC50 result was “inactive”.
For `COc1nc(Oc2ccc(/C=N/O)cc2)nc(N(C)C)n1`, the activity, negative = inhibition is -3.18% [at 2.29 µM] (inactive).
With `O=C(OCc1cccc(F)c1)c1ccc2c(c1)-c1ccccc1C2=O`, the AC50 entry was “inactive”.
Turning to `N[C@@H](C(=O)O)c1ccc(P(=O)(O)O)cc1`, the AC50 result is “inactive”.
Same read-out and setting: as for `CN(C)Cc1ccccc1-c1nc(NCc2ccccc2)c2ccccc2n1`, the figure is 12.6 µM (active).
On to `CC(C)(CO)[C@H](O)C(=O)NCCCO`, for which the AC50 result was “inactive”.
On to `COc1cc(/C=N/NC(=O)c2cccnc2)ccc1OC(=O)c1ccc2c(c1)OCO2`, for which the AC50 is 1.26 µM (active).
`CC(=O)O[C@]1(C)N=NC2(CCCCC2)O1`: the activity, negative = inhibition was -7.61% [at 11.4 µM] (inactive).
Regarding `COc1ccc2[nH]cc(CCNc3ncnc4ccc(-c5cccc(C#N)c5)cc34)c2c1`, the half-maximal activity concentration (AC50) was 2.51 µM (active).
Regarding `CC(=O)NC(CCS(C)(=O)=O)C(=O)Nc1c(F)cccc1F` (configuration not stated), the AC50 result was “inactive”.
Take `CCCCN(C)S(=O)(=O)c1ccc(C(=O)Nc2nnc(CSC)o2)cc1`: the AC50 result is “inactive”.
The same measure, in the same setting: as for `Cc1nc2cnc(N3CCN(C)CC3)nc2n(C)c1=O`, the entry is “inactive”.
In the case of `CC(=O)N1CCN(S(=O)(=O)c2ccccc2)C1c1ccccc1` (configuration not stated), the AC50 is 11.2 µM (active).
On the same count and under the same terms, as for `COC(Cn1c(C)c(C(C)=O)c(C(C)=O)c1C)OC`, the entry is “inactive”; as for `Cc1ccccc1NC(=O)CSc1nc(N2CCCCC2)nc(N2CCCCC2)n1`, 2 µM (active); as for `CSc1nnc(-c2sc(-c3ccccc3)nc2C)n1C`, “inactive”.
Take `O=C(c1csnn1)N1CCC2(CC1)CN(c1ccccc1)C2`: the AC50 result was “inactive”.
As to `N=C(N)c1ccccc1`, the AC50 result was “inactive”.
For `CCCCOC(=O)c1cc2c(cn1)[nH]c1ccccc12`, the AC50 is 25.1 µM (active).
For the molecule `Cc1ccc(/C=C/c2ccc(=O)n(Cc3ccc(Cl)cc3Cl)n2)cc1`, the AC50 entry is “inactive”.
Same read-out and setting: next, `COc1ccc(CCNC(=O)CCCCCN2C(=O)c3ccccc3C2=O)cc1`: 6.31 µM (active); `COc1cc(-c2ccc(=O)[nH]n2)ccc1OC(F)F`: “inactive”.
As for `N#CC(CC(=O)O)=C(c1ccccc1)c1ccccc1`, the activity, negative = inhibition is 5.39% [at 11.4 µM] (inactive).
For `CNC(=O)[C@@H]1O[C@@H](n2cnc3c(N)ncnc32)[C@@H](O)[C@H]1O`, the AC50 result is “inactive”.
Turning to `O=C(O)c1cc(-c2ccc(-c3ccc(-c4cc(C(=O)O)c5cc(Cl)ccc5n4)cc3)cc2)nc2ccc(Cl)cc12`, the activity, negative = inhibition is 24.9% [at 11.4 µM] (inactive).
On to `COC(=O)[C@@]1(Cc2ccc(OC)cc2)[C@@H]2[C@@H](CC(=O)[C@H]2CC(=O)C(=O)N2CCCC2)CN1C(=O)c1ccccc1`, for which the AC50 was 0.794 µM (active).
Regarding `c1ccc2c(c1)nnn2CN1CCOCC1`, the activity, negative = inhibition is -7.23% [at 11.4 µM] (inactive).
For the molecule `CC1(C)Cc2ccccc2C(NNC(=O)c2ccncc2)=N1`, the concentration at half-maximal activity (AC50) is 8.91 µM (active).
As to `COC(=O)[C@@]1(Cc2ccccc2)[C@H]2c3cc(C(=O)N4CCCC4)n(Cc4ccc(O)c(OC)c4)c3C[C@H]2CN1C(=O)c1ccccc1`, the AC50 was 2 µM (active).
Still for that read-out and setting: next, `CCCn1nnnc1NC(=O)c1ccc(C)cc1Cl`: “inactive”.
`N#Cc1cccc(NC(=O)N2CCCC3(CCN(C(=O)c4cc(C(F)(F)F)cc(C(F)(F)F)c4)CC3)C2)c1`: the AC50 is 10 µM (active).
